{"source": "PubChem BioAssay (EPA / NIEHS)", "note": "Records with an inconclusive call do not appear. Calls of active or inactive are those of the source. The calls were made as follows: active = hit-call score of the fitted dose curve at least 0.9, where 1 is the maximum; inconclusive = response in the unintended direction; inactive = score below 0.9."}
{"biological_target": "Sodium channel protein type 1 subunit alpha (Rattus norvegicus) (UniProt P04774)", "assay": "NVS_IC_rNaCh_site2: NovaScreen (NVS) Ion Channel Assay for rat Sodium Channel, Site 2 (NaCh) (AID 2283322);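 also: hit means loss of radioligand binding signal relative to DMSO so AC50 marks displacement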", "method_in_brief": "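Initial duplicate single-point testing at 25 uM, followed by concentration-response runs for actives. Binding of radioligand to rat forebrain membranes quantified after 1 h via filter-based radiodetection.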"}
{"smiles": "CS(=O)(=O)OCCCCOS(C)(=O)=O", "outcome": "inactive"}
{"smiles": "CCCCC(CC)COC(C)=O", "note": "(stereo not given)", "outcome": "inactive"}
{"smiles": "CC=Cc1ccc(OC)c(OC)c1", "outcome": "inactive"}
{"biological_target": "rat Thyrotropin Releasing Hormone Receptor (TRH), Trhr (gene 25570) (UniProt Q01717)", "sequence (Q01717 whole entry, looked up)": "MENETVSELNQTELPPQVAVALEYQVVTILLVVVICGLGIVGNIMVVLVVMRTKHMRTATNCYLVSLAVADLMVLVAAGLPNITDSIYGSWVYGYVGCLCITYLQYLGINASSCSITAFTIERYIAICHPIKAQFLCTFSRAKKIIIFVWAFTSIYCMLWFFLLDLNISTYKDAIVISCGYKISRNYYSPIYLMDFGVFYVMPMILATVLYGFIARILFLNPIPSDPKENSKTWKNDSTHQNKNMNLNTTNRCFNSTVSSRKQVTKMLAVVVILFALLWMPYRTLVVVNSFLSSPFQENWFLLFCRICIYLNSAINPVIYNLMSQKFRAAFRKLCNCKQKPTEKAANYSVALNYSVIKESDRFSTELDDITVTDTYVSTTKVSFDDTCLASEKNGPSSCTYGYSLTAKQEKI", "assay": "NVS_GPCR_rTRH: NovaScreen (NVS) G Protein-Coupled Receptor Assay for rat Thyrotropin Releasing Hormone Receptor (TRH) (AID 2283329);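 also: hit means lower bound tracer signal versus DMSO baseline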", "method_in_brief": "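Rat forebrain membrane prep, radioligand displacement, filter scintillation readout at 4 h. Single conc 25 uM, duplicate; actives retested as concentration series. DMSO = negative control/baseline.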"}
{"smiles": "CC(C=O)Cc1ccc(C(C)(C)C)cc1", "note": "(stereo not given)", "outcome": "inactive"}
{"smiles": "O=[N+]([O-])c1ccc(O)cc1C(F)(F)F", "outcome": "inactive"}
{"smiles": "C1=CC2C3C=CC(C3)C2C1", "note": "(stereo not given)", "outcome": "inactive"}
{"smiles": "CCCCCCCCCCCCCCN(CCO)CCO", "outcome": "inactive"}
{"smiles": "OCCc1ccccc1", "outcome": "inactive"}
{"smiles": "COS(=O)(=O)O", "outcome": "inactive"}
{"smiles": "COC(=O)c1ccc(C)cc1C1=NC(C)(C(C)C)C(=O)N1", "note": "(stereo not given) (tested in a mixture with another compound)", "outcome": "inactive"}
{"smiles": "CCCCCC(=O)CC", "outcome": "inactive"}
{"smiles": "CCC(=O)O[C@@H]1C[C@H]2CC[C@]1(C)C2(C)C", "outcome": "inactive"}
{"smiles": "CCCCCCCCN1CCCC1=O", "outcome": "inactive"}
{"smiles": "O=CCc1ccccc1", "outcome": "inactive"}
{"smiles": "CCCCCCCCCCCC(=O)OCC(O)CO", "note": "(stereo not given)", "outcome": "inactive"}
{"smiles": "CCOC(=O)C1OC1c1ccccc1", "note": "(stereo not given)", "outcome": "inactive"}
{"smiles": "CN1CCOCC1", "outcome": "inactive"}
{"smiles": "CCCCCCCCSCCO", "outcome": "inactive"}
{"smiles": "OC[C@H]1O[C@@H]2O[C@H]3[C@H](O)[C@@H](O)[C@@H](O[C@H]4[C@H](O)[C@@H](O)[C@@H](O[C@H]5[C@H](O)[C@@H](O)[C@@H](O[C@H]6[C@H](O)[C@@H](O)[C@@H](O[C@H]7[C@H](O)[C@@H](O)[C@@H](O[C@H]8[C@H](O)[C@@H](O)[C@@H](O[C@H]9[C@H](O)[C@@H](O)[C@@H](O[C@H]1[C@H](O)[C@H]2O)O[C@@H]9CO)O[C@@H]8CO)O[C@@H]7CO)O[C@@H]6CO)O[C@@H]5CO)O[C@@H]4CO)O[C@@H]3CO", "outcome": "inactive"}
{"smiles": "O=C1OC(=O)c2c(Cl)c(Cl)c(Cl)c(Cl)c21", "outcome": "inactive"}
{"smiles": "CCOC(=O)[C@@H](C)Oc1ccc(Oc2nc3ccc(Cl)cc3o2)cc1", "outcome": "inactive"}
{"smiles": "CN(C)c1cccc(O)c1", "outcome": "inactive"}
{"smiles": "CCNCCO", "outcome": "inactive"}
{"smiles": "c1ccc(Oc2ccccc2)cc1", "outcome": "inactive"}
{"smiles": "CCCCCCCCC=CCCCCCCCC1=NCCN1CCO", "outcome": "inactive"}
{"smiles": "C=Cc1ccc(C)cc1", "outcome": "inactive"}
{"smiles": "CSCCC=O", "outcome": "inactive"}
{"smiles": "CC(=O)O[C@H]1C[C@@H]2CC[C@@]1(C)C2(C)C", "outcome": "inactive"}
{"smiles": "C=C[Si]1(C)O[Si](C)(C=C)O[Si](C)(C=C)O[Si](C)(C=C)O1", "note": "(stereo not given)", "outcome": "inactive"}
{"smiles": "C=CC(C)(O)CCC=C(C)C", "note": "(stereo not given)", "outcome": "inactive"}
